In the library only some 6% were active in any assay of this set; here they are far more common.
PLK1 PBD inh = qHTS for Inhibitors of PLK1-PDB (polo-like kinase 1 - polo-box domain): Primary Screen; AID 720504, 2013; hit rate 2.8% among 360,000; Plk1 PBD binding of FITC phosphopeptide, fluorescence polarization; Potency, µM, hits mostly inhibitors; Serine/threonine-protein kinase PLK1 (Homo sapiens), P53350; note: series mostly up to about 57 µM; nearly all actives have a fitted effect of over 65% in size
VDR inh = Inhibitors of the vitamin D receptor (VDR): qHTS | VDR-SRC2-3 peptide fluorescence polarization, 2 h | Potency, µM, usual class: inhibitors | hit rate 0.93% among 400,000 | AID 504847, 2011
Target sequence (P11473 whole entry, looked up): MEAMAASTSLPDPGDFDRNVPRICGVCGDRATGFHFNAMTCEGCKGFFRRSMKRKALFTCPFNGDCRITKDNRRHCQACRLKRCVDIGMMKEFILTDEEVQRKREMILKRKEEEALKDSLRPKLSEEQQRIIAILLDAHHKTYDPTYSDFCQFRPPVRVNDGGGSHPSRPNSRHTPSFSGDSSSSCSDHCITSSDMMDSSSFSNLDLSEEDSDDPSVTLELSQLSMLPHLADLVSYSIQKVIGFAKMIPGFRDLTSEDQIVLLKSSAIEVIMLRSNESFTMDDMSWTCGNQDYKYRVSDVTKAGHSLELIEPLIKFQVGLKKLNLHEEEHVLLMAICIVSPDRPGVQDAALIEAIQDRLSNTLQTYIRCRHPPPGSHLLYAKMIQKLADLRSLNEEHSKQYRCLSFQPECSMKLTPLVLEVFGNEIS
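Reagent solutions, kept cold and dark, are dispensed first; compounds are then pinned in at 23 nl, plates briefly spun, and incubated 2 h at ambient temperature. Inhibition of VDR–SRC2-3 peptide binding is read by fluorescence polarization.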
Tau fluor counter = Counterscreen qHTS for Inhibitors of Tau Fibril Formation, Fluorescence Polarization | tau K18 P301L Alexa594 fluorescence, heparin fibrillization | Potency, µM (doses to about 57.7 µM) | hit rate 0.93% among 280,000; note: nearly all actives have a fitted effect of over 55% in size
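Human K18 P301L tau (15 uM unlabeled plus 0.24 uM Alexa 594-labeled, final) in 100 mM sodium acetate pH 7 was mixed with compound and 20 uM heparin and incubated 6 hr at 37 C.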
Sfp PPTase inh = qHTS Assay for Inhibitors of Bacillus subtilis Sfp phosphopantetheinyl transferase (PPTase) | 4'-phosphopantetheinyl transferase ffp (Bacillus subtilis), Q9F4F7 | Biochemical Sfp PPTase activity, qHTS | Potency, µM, most hits filed as inhibitors | hit rate 3.5% among 310,000 | AID 1490, 2009;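 note: the enzyme is Sfp with the accession as filed and its product quenches rhodamine fluorescence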
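Fluorescence-quenching assay: 15 nM Sfp-PPTase preincubated 15 min at room temperature with compound, then 5 uM rhodamine-CoA and 12.5 uM BHQ-2-labelled YbbR peptide added. Fluorescence (ex 525/em 598 nm) read at start and after 30 min; difference gives rate.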
Tau fibril ThT = qHTS for Inhibitors of Tau Fibril Formation, Thioflavin T Binding; Microtubule-associated protein tau (Homo sapiens), P10636; recombinant tau K18 P301L (four-repeat tau fragment), heparin-induced fibrillization, ThT fluorescence; Potency, µM (doses to about 57.4 µM), actives largely listed as inhibitors; hit rate 2.1% among 270,000; AID 1460, 2008; note: nearly all actives have a fitted effect of over 55% in size
Target sequence (P10636 561-689 P618L limits assumed): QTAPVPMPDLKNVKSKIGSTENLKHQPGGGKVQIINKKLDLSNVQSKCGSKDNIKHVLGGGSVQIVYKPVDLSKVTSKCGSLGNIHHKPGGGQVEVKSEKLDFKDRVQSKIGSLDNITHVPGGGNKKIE
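Tau K18 P301L fragment (15 uM unlabeled plus 0.24 uM Alexa 594-labeled) in 100 mM sodium acetate pH 7 with compound, fibrillization induced by 20 uM heparin for 6 hr at 37 C. Thioflavin T (30 uM) added, fluorescence read after 1 hr (ex 450, em 510 nm).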
Tau fibril FP = qHTS for Inhibitors of Tau Fibril Formation, Fluorescence Polarization. Microtubule-associated protein tau (Homo sapiens), P10636. K18 P301L tau heparin fibrillization, Alexa594 FP, 6 h. Potency, µM (highest dose often 57.7 µM), most hits filed as inhibitors. hit rate 0.39% among 280,000. AID 1468, 2008; note: nearly all actives have a fitted effect of over 55% in size
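Human tau K18 […] P301L fragment, 15 uM unlabeled plus 0.24 uM Alexa 594-labeled tau (final), with compound and 20 uM heparin in 100 mM sodium acetate pH 7; 6 hr at 37 C, then Alexa 594 FP read.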
A number is an active result; ! = not confirmed by another sample; [ ] = remark or other dose. Calls come from the whole dose curve; as a rule, active = well fitted curve in the direction sought with a large enough effect; inconclusive = small, poorly fitted or top-dose-only effect, or another doubt; inactive = no such curve, though single readings can be large; an effect the other way counts as inactive or inconclusive.

Results for CC(C)(CO)NC(=S)NCc1ccco1 ?
PLK1 PBD inh: inactive; VDR inh: inactive; Tau fluor counter: inactive; Sfp PPTase inh: 15.8µM; Tau fibril ThT: inconclusive; Tau fibril FP: inactive

How did COC(=O)c1cnc(SCc2ccc(Cl)cc2)n1C do in these assays?
PLK1 PBD inh: inactive; VDR inh: inactive; Tau fluor counter: inactive; Sfp PPTase inh: inactive; Tau fibril ThT: inactive; Tau fibril FP: inactive

What do the screens show for `Cc1cc2ccccc2n1-c1ccc(C(=O)N2CCC(C(=O)NCc3ccc(Cl)cc3)CC2)s1`?
VDR inh: inactive; Tau fluor counter: inactive; Tau fibril ThT: inactive; Tau fibril FP: inactive

How did CCCCCOC(=O)c1ccc(Nc2nc(C(=O)OCC)nc3ccccc23)cc1 do in these assays?
VDR inh: inactive; Tau fluor counter: inactive; Tau fibril ThT: inactive; Tau fibril FP: inactive

What do the screens show for `O=C(O)[C@H]1CCCN1`?
VDR inh: inactive; Tau fluor counter: inactive; Sfp PPTase inh: 45µM!; Tau fibril ThT: inactive; Tau fibril FP: inactive

Results for CCc1ccc(-c2nc3cc(NC(=O)c4ccc(F)cc4)ccc3o2)cc1 ?
VDR inh: inactive; Tau fluor counter: inactive; Tau fibril ThT: inconclusive; Tau fibril FP: inactive

What do the screens show for `CC[n+]1ccccc1/C=C1\Sc2ccc(C)cc2N1C`?
PLK1 PBD inh: inactive; VDR inh: inactive; Sfp PPTase inh: inactive

What do the screens show for `Cc1ccc(CN(Cc2ccco2)C(=S)NCC(=O)NCc2cccnc2)cc1`?
PLK1 PBD inh: inconclusive; VDR inh: inactive; Tau fluor counter: inactive; Sfp PPTase inh: 22.4µM; Tau fibril ThT: inactive; Tau fibril FP: inactive

How did COc1ccc(N=Nc2nc(-c3ccccc3)c(-c3ccccc3)[nH]2)cc1 do in these assays?
PLK1 PBD inh: inactive; VDR inh: inactive; Tau fluor counter: inconclusive; Sfp PPTase inh: inactive; Tau fibril ThT: 4µM; Tau fibril FP: inactive

How did CCOC(=O)c1ccc(NCc2ccc3c(c2)OCO3)cc1 do in these assays?
PLK1 PBD inh: inactive; VDR inh: inactive; Tau fluor counter: inconclusive; Sfp PPTase inh: 56µM; Tau fibril ThT: inconclusive; Tau fibril FP: inactive

How did COc1ccc(OC)c(CNS(=O)(=O)c2ccc3[nH]c4c(c3c2)CCCCC4)c1 do in these assays?
VDR inh: inactive; Tau fluor counter: inconclusive; Tau fibril ThT: inactive; Tau fibril FP: inactive

Results for C=CCN1c2ccccc2[C@]23C[C@@H](C(=O)OC)N(S(=O)(=O)c4ccc5c(c4)OCCN5C)C2=NC(C(=O)OC)=C(C(=O)OC)[C@H]13 ?
Tau fluor counter: inactive[11.6 µM]; Sfp PPTase inh: inactive; Tau fibril ThT: inactive[11.5 µM]; Tau fibril FP: inactive[11.6 µM]

Results for COc1cccc(/C=N/Nc2ncnc(N)c2[N+](=O)[O-])c1OC ?
PLK1 PBD inh: inactive; VDR inh: inactive; Tau fluor counter: inactive; Sfp PPTase inh: 45µM; Tau fibril ThT: inactive; Tau fibril FP: inactive

Results for Cc1ccc(NC(=O)N2CCN(c3nnc(C)c4c(C)n(-c5ccc(Cl)cc5)nc34)CC2)c(C)c1 ?
VDR inh: inactive; Tau fluor counter: inactive; Tau fibril ThT: inactive; Tau fibril FP: inactive

What do the screens show for `Cc1nc2c(OCc3ccccc3)cccn2c1N(C)C(=O)C1CCCCC1`?
PLK1 PBD inh: inactive

How did COCOc1cc(OC)ccc1C(=O)/C=C/c1cccc(C(F)(F)F)c1 do in these assays?
VDR inh: 28µM; Tau fluor counter: inactive; Sfp PPTase inh: inactive; Tau fibril ThT: inactive; Tau fibril FP: inactive

Results for COc1cc2c(cc1OC)C(C)N(C(=O)c1cc3n(n1)C(C(F)(F)F)CC(c1ccco1)N3)CC2 (stereo not drawn) ?
PLK1 PBD inh: inactive; VDR inh: inactive; Tau fluor counter: inactive; Sfp PPTase inh: 40µM; Tau fibril ThT: inconclusive; Tau fibril FP: inactive

Results for CN(C)CC(O)Cn1c2ccc(Br)cc2c2cc(Br)ccc21 (stereo not drawn) ?
VDR inh: inconclusive; Tau fluor counter: inconclusive; Sfp PPTase inh: inconclusive; Tau fibril ThT: inactive; Tau fibril FP: 25µM

Results for O=c1c2ccccc2sn1-c1cc(S(=O)(=O)N2CCOCC2)ccc1N1CCCCC1 ?
VDR inh: 28.2µM

Results for CCOC(=O)c1cc2c(=O)n3ccccc3nc2n(Cc2ccco2)c1=NC(=O)c1cccc(Br)c1 ?
VDR inh: inactive; Tau fluor counter: inactive; Tau fibril ThT: inactive; Tau fibril FP: inactive

How did CC(C)[C@H]1COCCS(=O)(=O)N1Cc1ccccc1-c1ccc(C(C)(C)C)cc1 do in these assays?
PLK1 PBD inh: inactive; VDR inh: inactive

Results for CCOC(=O)C(Cc1ccccc1)C1(C)Oc2ccccc2O1 (stereo not drawn) ?
PLK1 PBD inh: inactive

What do the screens show for `CCN1CC2=C(OC(N)=C(C#N)C2c2cccs2)/C(=C/c2cccs2)C1` (stereo not drawn)?
PLK1 PBD inh: inactive; VDR inh: inactive; Tau fluor counter: inactive; Sfp PPTase inh: inactive; Tau fibril ThT: 16µM; Tau fibril FP: inactive

Results for CC(C)Nc1nc(Cl)nc(N(C#N)CN2C(=O)c3ccccc3C2=O)n1 ?
PLK1 PBD inh: inconclusive; VDR inh: inactive; Tau fluor counter: inactive; Sfp PPTase inh: inactive; Tau fibril ThT: inactive; Tau fibril FP: inactive

Results for C=CCSc1nc2[nH]ncc2c(=O)[nH]1 ?
PLK1 PBD inh: 30µM; VDR inh: inactive; Tau fluor counter: inactive; Sfp PPTase inh: inactive; Tau fibril ThT: inactive; Tau fibril FP: inactive

How did Cc1nnc(SCc2cc(=O)[nH]c(=S)[nH]2)s1 do in these assays?
PLK1 PBD inh: inactive; VDR inh: inactive; Tau fluor counter: inactive; Sfp PPTase inh: 20µM; Tau fibril ThT: inactive; Tau fibril FP: inactive

What do the screens show for `Cc1cc(C)nc(N(C#N)CN2C(=O)c3ccccc3C2=O)n1`?
PLK1 PBD inh: inactive; VDR inh: inactive; Tau fluor counter: inactive; Sfp PPTase inh: 89.1µM; Tau fibril ThT: inactive; Tau fibril FP: inactive

Results for COc1cccc(CNS(=O)(=O)c2c(C)[nH]c(C)c2C(=O)N2CCCCC2)c1 ?
PLK1 PBD inh: 30µM; VDR inh: inconclusive; Sfp PPTase inh: inactive

Results for COc1cc2c(cc1OC)C(c1ccc(N(C)C)cc1)NCC2 (stereo not drawn) ?
PLK1 PBD inh: inactive; VDR inh: inactive; Sfp PPTase inh: inactive

What do the screens show for `CC1(C)CC(=O)C(C=Nc2ccccc2C(=O)O)=C(O)C1`?
PLK1 PBD inh: inactive; VDR inh: inactive; Tau fluor counter: inactive; Sfp PPTase inh: inactive; Tau fibril ThT: inactive; Tau fibril FP: inactive

Results for Cc1cc(C)n(Cc2ccc(C(=O)O)cc2)n1 ?
PLK1 PBD inh: inactive; VDR inh: inactive; Tau fluor counter: inactive; Sfp PPTase inh: inactive; Tau fibril ThT: inactive; Tau fibril FP: inactive

Results for O=S(=O)(C/C(=C/CO)S(=O)(=O)c1ccccc1)c1ccccc1 ?
PLK1 PBD inh: inconclusive; VDR inh: inconclusive; Tau fluor counter: inactive; Sfp PPTase inh: inactive; Tau fibril ThT: 3.5µM; Tau fibril FP: inconclusive

High-throughput results deposited in PubChem by National Center for Advancing Translational Sciences (NCATS).
